TDP1 block: inhibitors of human tyrosyl-DNA phosphodiesterase TDP1; Q9NUW8; recombinant TDP1, AlphaScreen DNA substrate cleavage; Potency, µM (top dose mostly 130 µM), for the others: top-dose activity change, negative = inhibition, usual class: inhibitors; 350,000 compounds, 0.28% hits; AID 485290; further: potency means the concentration at half of the fitted maximal effect; nearly all actives have a fitted effect of over 40% in size
Target sequence (Q9NUW8 whole entry, looked up): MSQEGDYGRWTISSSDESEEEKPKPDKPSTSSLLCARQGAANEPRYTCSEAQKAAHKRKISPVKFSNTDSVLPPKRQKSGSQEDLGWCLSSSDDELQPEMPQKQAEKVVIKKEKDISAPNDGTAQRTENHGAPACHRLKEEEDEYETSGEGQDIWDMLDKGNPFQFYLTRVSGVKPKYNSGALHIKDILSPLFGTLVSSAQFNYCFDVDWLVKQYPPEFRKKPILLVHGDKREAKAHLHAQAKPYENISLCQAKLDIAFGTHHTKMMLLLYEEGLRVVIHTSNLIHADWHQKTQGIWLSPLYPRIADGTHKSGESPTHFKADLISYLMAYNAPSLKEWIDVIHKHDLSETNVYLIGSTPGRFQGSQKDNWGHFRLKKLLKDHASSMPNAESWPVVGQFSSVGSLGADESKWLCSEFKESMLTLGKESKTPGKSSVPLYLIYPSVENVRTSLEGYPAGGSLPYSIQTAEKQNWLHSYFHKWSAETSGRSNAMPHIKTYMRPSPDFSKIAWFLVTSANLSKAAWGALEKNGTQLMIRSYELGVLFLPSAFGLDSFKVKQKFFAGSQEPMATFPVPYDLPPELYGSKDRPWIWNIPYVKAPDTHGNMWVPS
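Recombinant human Tdp1 (E. coli-expressed, 1 nM final) preincubated with compounds 15 min at room temperature, then 5'-biotin/3'-phosphotyrosine-FITC DNA substrate (15 nM final) added for 5 min. AlphaScreen beads (10 ug/ml final) added 10 min; cleavage lowers signal.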
Tb PFK inh: blocks T. brucei phosphofructokinase; T. brucei PFK, ADP-Glo luminescence; Potency, µM (top dose mostly 57.5 µM), inactives show top-dose activity, negative = inhibition, actives largely listed as inhibitors; 330,000 compounds, 0.17% hits;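 further: potency means the concentration at half of the fitted maximal effect; 0% = uninhibited 1x PFK enzyme wells and -100% = no-enzyme wells; nearly all actives have a fitted effect of over 60% in size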
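Compounds were pin-transferred as a titration series up to 57 uM into substrate buffer (0.5 mM F6P, 0.1 mM ATP, pH 8.0), then 1.25 nM PFK was added and reactions ran 45 min before ADP-Glo detection.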
WRN inhibitor: WRN helicase (human) inhibition; Q14191; WRN helicase unwinding, fluorescent forked duplex, kinetic; Potency, µM (top dose mostly 114 µM), without a hit: at the top dose activity change, negative = inhibition, hits mostly inhibitors; 360,000 compounds, 0.46% hits; further: potency means the concentration at half of the fitted maximal effect; nearly all actives have a fitted effect of over 55% in size
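Fluorescence dequenching readout, ex 525 nm/em 598 nm, kinetic mode: forked duplex DNA (100 nM final) with adjacent fluorophore and quencher unwound by WRN (20 nM final) with 2 mM ATP. Compound preincubation 15 min, room temperature.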
FEN1 inhibitor: inhibitors of human flap endonuclease 1. P39748. Recombinant FEN1 flap cleavage, fluorescence, 15 min. Potency, µM (series often up to 114 µM), for the others: at the highest dose activity change, negative = inhibition, usual class: inhibitors. 390,000 compounds, 0.35% hits; further: potency means the concentration at half of the fitted maximal effect; nearly all actives have a fitted effect of over 65% in size
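Steps: FEN1 (10 nM) dispensed; compound added by pin tool; 15 min at room temperature; substrate added to 50 nM final; reads at 0 min and 15 min; data normalized and fitted (four-parameter Hill).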
PI5P4Ka inh: inhibitors of human PI5P4K alpha; P48426; PI5P4Kalpha enzyme, ADP-Glo luminescence, 60 min; stronger effect = lower value; max response, %; AID 652105; 330,000 compounds, 1.2% hits; active means max response of -50% or lower; inconclusive means between -30% and -50%; inactive means -30% or higher; further: value at the top dose of about 77 µM
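Compounds were pin-transferred onto PI5P4Kalpha and substrate in HEPES pH 7.4 buffer with EGTA, CHAPS and 5% DMSO. ATP (5 microM final) started the reaction, which ran 60 minutes at room temperature before ADP-Glo detection.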
Tb PGK inh: blocks T. brucei phosphoglycerate kinase; P07378; PGK/GAPDH coupled, Kinase-Glo luminescence, 60 min; Potency, µM (titrated, usually from 57.5 µM), inactives show top-dose activity change, negative = inhibition, actives largely listed as inhibitors; 380,000 compounds, 0.043% hits; further: potency means the concentration at half of the fitted maximal effect; nearly all actives have a fitted effect of over 60% in size
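Luminescent ATP detection (Kinase-Glo Plus) follows a 60-minute room-temperature incubation, with wells lacking PGK as controls. Buffer: 100 mM TEA (pH 7.6), 5 mM MgCl2, 0.01% Tween-20. Coupling enzyme GAPDH (100 nM final) supplies unstable 1,3-BPG in-well.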
Active calls of the source: *; [ ] = another dose, or the depositor's remark. An excerpt weighted towards active compounds, which were near 1.5% of everything screened. Unless noted, the call rests on the fitted dose curve; in most records, active means well fitted curve in the direction sought with a large enough effect; inconclusive means small, poorly fitted or top-dose-only effect, or another doubt; inactive means no such curve, though single readings can be large; an effect the other way counts as inactive or inconclusive. Unless noted, on the % scale 0 is the no-effect control and ±100 the full control effect.

What do the screens show for `CCN(CC)CCCC(C)Nc1c2ccc(Cl)cc2nc2ccc(OC)cc12` (centres undefined)?
TDP1 block: 11%; Tb PFK inh: 3%; FEN1 inhibitor: 11µM*

What do the screens show for `COC(=O)c1cccc(NC(=O)/C=C/c2ccc([N+](=O)[O-])cc2)c1`?
TDP1 block: 5%; Tb PFK inh: 3%; WRN inhibitor: -2%; FEN1 inhibitor: -3%; PI5P4Ka inh: -9; Tb PGK inh: -1%

What do the screens show for `COc1cc(OC)c(OC)cc1/C=C/c1ccnc2ccccc12`?
WRN inhibitor: 2%; FEN1 inhibitor: inconclusive; PI5P4Ka inh: 2; Tb PGK inh: -1%

Results for S=c1[nH]nc(-c2cc3c(s2)-c2ccccc2CC3)o1 ?
TDP1 block: -6%; Tb PFK inh: -12%; WRN inhibitor: -32%; FEN1 inhibitor: -18%; PI5P4Ka inh: -89*; Tb PGK inh: 3%

What do the screens show for `O=C(O)CN1C(=O)/C(=C\c2cc([N+](=O)[O-])ccc2OCc2ccccc2Cl)SC1=S`?
TDP1 block: -7%; Tb PFK inh: inconclusive; WRN inhibitor: 45µM*; FEN1 inhibitor: -16%; PI5P4Ka inh: -72*; Tb PGK inh: -15%

What do the screens show for `O=C(O)C[C@H]1c2ccc(C(F)(F)F)cc2S(=O)(=O)N1C1CCCCC1`?
WRN inhibitor: -30%; FEN1 inhibitor: 19%; PI5P4Ka inh: 0; Tb PGK inh: 4%

Results for Cc1cc2nc(-c3ccc(SCc4ccc(C(=O)O)cc4)nc3)[nH]c2cc1C ?
TDP1 block: 22µM*; Tb PFK inh: 10%; WRN inhibitor: inconclusive; FEN1 inhibitor: inconclusive; PI5P4Ka inh: -64*; Tb PGK inh: -10%

How did Cc1nc2ccc3nc(NC(=O)c4ccc5c(c4)OCCO5)sc3c2s1 do in these assays?
TDP1 block: 89µM*; Tb PFK inh: 5%; WRN inhibitor: -25%; FEN1 inhibitor: -21%; Tb PGK inh: -1%

What do the screens show for `CCCCC[n+]1cccc2c3ccccc3ccc21`?
TDP1 block: 13%; Tb PFK inh: 6%; WRN inhibitor: -7%; FEN1 inhibitor: -12%; PI5P4Ka inh: 3; Tb PGK inh: -6%

What do the screens show for `CCCCCCSc1nnc2[nH]c(=O)cc(N)n12`?
TDP1 block: 3%; Tb PFK inh: 2%; WRN inhibitor: -4%; FEN1 inhibitor: -3%; PI5P4Ka inh: -13; Tb PGK inh: -2%

Results for O=C(NNC(=S)Nc1ccc(C(=O)O)c(O)c1)c1ccncc1 ?
WRN inhibitor: -17%; FEN1 inhibitor: -9%; PI5P4Ka inh: -85*; Tb PGK inh: -7%

How did O=C1C=CC(=O)N1c1ccc(Nc2ccccc2)cc1 do in these assays?
WRN inhibitor: inconclusive; FEN1 inhibitor: 2%; PI5P4Ka inh: inconclusive; Tb PGK inh: 2%

Results for COC(=O)c1ccccc1O ?
TDP1 block: 0%

What do the screens show for `N#Cc1nc(NCC(F)F)c2ncn(-c3cccc(Cl)c3)c2n1`?
TDP1 block: -2%

Results for Cc1cc(NC(=O)CSCC(=O)OCC(=O)c2cccc(Br)c2)no1 ?
TDP1 block: 1%; Tb PFK inh: -3%; WRN inhibitor: -19%; FEN1 inhibitor: -3%; PI5P4Ka inh: -62*; Tb PGK inh: inactive

How did Cc1ccc(-c2cc(C(=O)N3CC(C)CC(C)C3)c3ccccc3n2)o1 (centres undefined) do in these assays?
TDP1 block: -14%; Tb PFK inh: -25%; WRN inhibitor: 50µM*; FEN1 inhibitor: -6%; PI5P4Ka inh: inconclusive; Tb PGK inh: 0%

How did CC(=O)c1ccc(NC(=O)c2ccc3nc(-c4ccco4)c(-c4ccco4)nc3c2)cc1 do in these assays?
TDP1 block: 11µM*; Tb PFK inh: -21%; WRN inhibitor: 25µM*; FEN1 inhibitor: 50µM*; PI5P4Ka inh: -110*; Tb PGK inh: inconclusive

What do the screens show for `CCc1ccc(NC(=O)c2nc(SCc3ccccc3F)ncc2Cl)cc1`?
FEN1 inhibitor: 7%

Results for CC(=O)Nc1ccc(NC(=O)COC(=O)c2ccccc2OCc2cccc(Br)c2)cc1 ?
FEN1 inhibitor: 0%

Results for CCOC(=O)c1ccc2nc(C(F)(F)F)[nH]c(=O)c2c1 ?
TDP1 block: 5%; Tb PFK inh: -1%; WRN inhibitor: -7%; FEN1 inhibitor: 26%; PI5P4Ka inh: -57*; Tb PGK inh: inactive

Results for COC(=O)c1ccc([C@H]2Nc3ccc(S(=O)(=O)Nc4cccc(C)c4)cc3[C@H]3C=CC[C@H]32)cc1 ?
FEN1 inhibitor: -22%; Tb PGK inh: -14%

How did Cn1c(CCCNC(=O)c2ccco2)nc2ccccc21 do in these assays?
WRN inhibitor: -30%; FEN1 inhibitor: -5%; PI5P4Ka inh: -70*; Tb PGK inh: inactive

Results for Cc1cc(NS(=O)(=O)c2ccc(NC(=O)CSc3nc4sc(C(=O)O)c(C)c4c(=O)[nH]3)cc2)no1 ?
TDP1 block: 5%; Tb PFK inh: 18%; WRN inhibitor: -29%; FEN1 inhibitor: -24%; PI5P4Ka inh: -81*; Tb PGK inh: -12%

What do the screens show for `COc1ccccc1CNC(=O)C1CCN(S(=O)(=O)c2c(C)noc2/C=C/c2cccs2)CC1`?
TDP1 block: 0%; FEN1 inhibitor: 89µM*; Tb PGK inh: -8%

Results for CN1/C(=C\C(=O)COC(=O)c2ccco2)C(C)(C)c2ccccc21 ?
TDP1 block: 4%; Tb PFK inh: 2%; WRN inhibitor: -1%; FEN1 inhibitor: -12%; PI5P4Ka inh: -2; Tb PGK inh: -11%

Results for Cc1ccc(NS(=O)(=O)c2ccc3c(c2)[C@H]2C=CC[C@H]2[C@@H](c2ccc(F)cc2)N3)cc1C ?
FEN1 inhibitor: -4%; Tb PGK inh: 0%

Results for CCNC(=O)C1CCCN(C(=O)c2ccc(OC)c(OC)c2)CC1 (centres undefined) ?
WRN inhibitor: -8%[57.1 µM]; PI5P4Ka inh: -2

Results for C#CCOCCOCCOCCNc1nc(N2CCOCC2)nc(N2CCN(C(=O)CCCCCCCCCCNC(=O)[C@@H](CCSC)n3cc(CCO)nn3)CC2)n1 ?
TDP1 block: 3%; Tb PFK inh: 4%; WRN inhibitor: -7%; FEN1 inhibitor: 9%; PI5P4Ka inh: -3; Tb PGK inh: 6%

What do the screens show for `Cc1cccc2c(N=O)c(O)[nH]c12`?
Tb PFK inh: 5%; WRN inhibitor: -11%; FEN1 inhibitor: 2%; PI5P4Ka inh: -59*; Tb PGK inh: 3%

High-throughput results as filed in PubChem.
